# Assay results from PubChem BioAssay.
# The source made the active and inactive calls.
# Key:
# [1] = target: Albumin (Bos taurus) (UniProt P02769); experiment: bovine serum albumin binders on microarray, profiling panel, artefact control for SMM control protein annotation, biochemical, small-molecule microarray, Alexa647 label, 635/667 nm fluorescence (AID 1118); details: BSA-A647 binding, fluorescence 635 nm, higher = more signal;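 also: score merges 667 nm emission intensity and signal-to-noise per printed compound spot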
# [2] = small-molecule microarray binders of probe aXIP, primary screen, biochemical, NeuroSMM set, 635/667 nm fluorescence (AID 1119); details: higher = more signal, called active from +8 up or from −8 down;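 also: probe is the protein aXip251-270 applied at 1 µg/mL to compound-printed slides; binding of probe to printed compounds measured as 667 nm fluorescence plus signal to noise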
# [3] = small-molecule binders of probe aNOTCH3, primary screen, biochemical, small-molecule microarray, 635/667 nm fluorescence (AID 1120); details: higher = more signal;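 also: probe is a biotin-tagged antibody raised against NOTCH3 rather than NOTCH3 protein; score merges spot fluorescence near 667 nm with spot signal to noise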
# [4] = small-molecule binders of probe aNOTCH2, primary screen, biochemical, small-molecule microarray, 635/667 nm fluorescence (AID 1121); details: higher = more signal;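 also: score merges feature fluorescence read at 667 nm with its signal to noise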
# [5] = target: Carbonic anhydrase 2 (Homo sapiens) (UniProt P00918); experiment: CAII small-molecule binders, profiling panel, biochemical, small-molecule microarray, Alexa647-labelled CAII (AID 1122); details: CAII-A647 binding fluorescence, higher = more signal
# [6] = COS7 lysate on small-molecule microarray, probe aHis, 635 nm (AID 1123); details: COS7 cell lysate, fluorescence, higher = more signal;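 also: z-score combines 667nm fluorescence intensity with signal-to-noise per printed compound spot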
# [7] = compound binding in COS7 lysate, probe aLAP1, primary screen, cell lysate, small-molecule microarray (AID 1124); details: probe aLAP1, fluorescence, higher = more signal;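 also: lysate comes from COS7 cells expressing LAP1 and is applied at 0.3 µg/mL; score merges spot fluorescence near 667 nm with signal-to-noise over triplicate slides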
# [8] = system: Sam68 (KHDRBS1); experiment: Sam68 small-molecule binders, primary screen, biochemical, small-molecule microarray, 635 nm fluorescence (AID 1125); details: small-molecule microarray binding, higher = more signal;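 also: score merges 667 nm channel intensity with signal to noise over triplicate slides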
# [9] = system: Chordin-like protein 2 (CHRDL2); experiment: CHRDL2 small-molecule binders, primary screen, biochemical, small-molecule microarray, 635 nm fluorescence (AID 1126); details: small-molecule microarray binding, fluorescence 635 nm; higher = more signal;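 also: printed compound slides probed with Chrdl2 protein at 4 µg/mL for 1 h at 4 C; score merges 667 nm emission intensity with signal to noise over three replicate slides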
# [10] = target: Concanavalin-A (Canavalia ensiformis) (UniProt P02866); experiment: ConA small-molecule binders, primary screen, artefact control for SMM control protein annotation, biochemical, small-molecule microarray, Alexa647 label, 635 nm (AID 1127); details: ConA-A647 binding fluorescence, higher = more signal;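 also: z combines 667 nm emission intensity with signal-to-noise across three replicate slides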
# Sequence of Concanavalin-A (Canavalia ensiformis) (P02866 whole entry, looked up): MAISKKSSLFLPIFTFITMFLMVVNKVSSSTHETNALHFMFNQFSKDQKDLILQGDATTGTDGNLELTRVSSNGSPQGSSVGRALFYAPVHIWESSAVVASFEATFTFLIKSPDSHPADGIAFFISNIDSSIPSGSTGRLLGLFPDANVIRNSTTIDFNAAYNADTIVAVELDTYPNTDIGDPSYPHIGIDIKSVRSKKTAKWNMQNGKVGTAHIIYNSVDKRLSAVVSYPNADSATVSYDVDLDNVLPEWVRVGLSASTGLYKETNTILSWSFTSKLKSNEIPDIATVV
# Sequence of Albumin (Bos taurus) (P02769 whole entry, looked up): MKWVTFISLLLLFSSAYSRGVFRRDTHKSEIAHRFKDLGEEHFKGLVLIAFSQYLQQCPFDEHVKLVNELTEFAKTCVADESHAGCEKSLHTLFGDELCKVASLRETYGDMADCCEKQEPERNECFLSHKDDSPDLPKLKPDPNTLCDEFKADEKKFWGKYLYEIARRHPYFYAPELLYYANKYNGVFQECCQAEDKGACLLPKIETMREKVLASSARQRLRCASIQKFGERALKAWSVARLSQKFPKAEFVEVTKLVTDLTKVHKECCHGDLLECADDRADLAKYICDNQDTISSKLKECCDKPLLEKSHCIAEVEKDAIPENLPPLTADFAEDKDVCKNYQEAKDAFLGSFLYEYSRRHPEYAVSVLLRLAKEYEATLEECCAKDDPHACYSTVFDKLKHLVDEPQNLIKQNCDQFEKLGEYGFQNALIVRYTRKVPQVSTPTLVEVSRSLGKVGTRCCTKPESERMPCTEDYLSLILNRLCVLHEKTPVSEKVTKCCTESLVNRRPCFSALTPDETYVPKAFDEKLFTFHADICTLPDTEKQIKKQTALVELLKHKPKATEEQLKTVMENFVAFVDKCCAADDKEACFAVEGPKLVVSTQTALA
Compound,composite z-score [1],composite Z-score [2],composite z-score [3],composite z-score [4],composite z-score [5],composite z-score [6],composite z-score [7],composite z-score [8],composite z-score [9],composite z-score [10]
O=C(CS)NCCCCCNC(=O)[C@H]1C[C@H]2C(=O)N3CCC[C@H]3C(=O)N2[C@H]1c1ccc(O)cc1,-1.54,-0.17 (inactive),-0.229,-0.0304,0.729,0.0961,1.23,-0.305,0.641,-0.736
COCCOC(=O)N1C(=O)[C@@]2(c3cc(C#CCNC(N)=O)ccc31)[C@H](c1ccc(OCCO)cc1)N1[C@H](c3ccccc3)[C@H](c3ccccc3)OC(=O)[C@H]1[C@@H]2C(=O)N1CCCCCCC1,-0.208,-0.333 (inactive),0.255,-0.0059,0.174,0.043,0.332,0.82,0.137,0.669
NC(=O)NCC#Cc1ccc2c(c1)[C@]1(C(=O)N2)[C@H](c2ccccc2OCCO)N2[C@H](c3ccccc3)[C@H](c3ccccc3)OC(=O)[C@H]2[C@@H]1C(=O)N1CCN(c2ncccn2)CC1,0.0405,0.39 (inactive),0.0539,-0.0907,0.335,1.82,0.614,1.29,0.326,0.946
CC1CC/C=C\[C@H]2OC34C=CCN(Cn5nnc6ccccc65)C(=O)[C@H]3N(C(C)CO)C(=O)[C@@H]4C2C(=O)O1 (stereo not given in full),-0.178,-0.105 (inactive),-0.1,-0.189,0.797,-0.0502,0.0114,-0.579,-0.764,-0.309
COCCOC(=O)N1C(=O)[C@@]2(c3cc(C#CCNC(N)=O)ccc31)[C@H](c1ccc(OCCO)cc1)N1[C@H](c3ccccc3)[C@H](c3ccccc3)OC(=O)[C@H]1[C@@H]2C(=O)Nc1nc2ccccc2s1,-0.76,-0.0202 (inactive),-0.124,-0.126,0.277,0.447,0.338,0.289,0.903,0.915
C=CC[C@]1(C(=O)N2CCCCC2)N=C(c2ccc(OCCCO)cc2)O[C@H]1c1ccccc1N=[N+]=[N-],0.947,0.103 (inactive),0.486,0.284,0.789,2.81,0.941,1.3,-0.154,1.13
CC(C)[Si](OCC[C@H]1O[C@]2(C(=O)N(Cc3ccccc3)c3ccccc32)[C@@H](C)[C@@H]1[Si](C)(C)O)(C(C)C)C(C)C,0.114,-0.0745 (inactive),0.0026,-0.148,0.191,0.379,0.0893,0.0631,-0.0644,0.367
COC(=O)C(CC#Cc1ccc2c(c1)[C@]1(C(=O)N2)[C@H](C(=O)N2CCCCCCC2)[C@H]2C(=O)O[C@H](c3ccccc3)[C@H](c3ccccc3)N2[C@@H]1c1ccc(O)cc1)C(=O)OC,-0.264,0.448 (inactive),-0.379,-0.0829,-0.59,-0.437,0.39,-0.92,-1.32,0.266
C=C(C)[C@@H]1CC=C(C(O)C2C=CC3C(=O)NC(=O)C3N2Nc2ccccn2)CC1 (stereo not given in full),-0.27,0.804 (inactive),0.441,0.0179,0.809,1.37,0.759,1.31,1.61,1.14
COCCOC(=O)N1C(=O)[C@@]2(c3cc(C#CCCO)ccc31)[C@H](C(=O)N1CCCCCCC1)[C@H]1C(=O)O[C@H](c3ccccc3)[C@H](c3ccccc3)N1[C@@H]2c1ccc(O)cc1,0.792,0.516 (inactive),0.715,0.102,0.731,2.81,0.837,1.29,0.279,1.11
O=C1C2C=CC(C(O)C(c3ccccc3)c3ccccc3)N(Nc3ccc([N+](=O)[O-])cc3)C2C(=O)N1c1ccccc1 (stereo not given),0.751,-0.214 (inactive),0.272,-0.115,0.733,3.13,0.953,1.33,0.0427,1.17
COc1cccc([C@H]2N[C@H](C(=O)O)CC[C@@H]2C)c1,-0.207,-0.269 (inactive),-0.15,-0.129,0.0689,-0.146,-0.283,0.0672,0.135,0.334
CC(=O)NCCCC[C@@H]1NC(=O)[C@@H]2C[C@H](C(=O)NCc3ccc(F)cc3)[C@H](c3cccc(OCCO)c3)N2C1=O,0.188,0.328 (inactive),-0.226,0.0383,0.659,1.07,0.19,0.506,0.174,0.474
CCN1C(C)=C(C(=O)OC)[C@@H](c2ccccc2)N2C(=O)[C@@]3(C(=O)OC)O[C@@]12[C@@H]1C(=O)N(C)C(=O)[C@@H]13,0.216,0.0523 (inactive),0.19,-0.141,0.752,0.32,0.164,0.686,1.01,0.418
C=CCC(OC(C)=O)[C@@H]1[C@@H](N(Cc2cc3ccccc3o2)C(=O)c2ccc(C)cc2)c2cc(OCCCO)ccc2N1C(=O)c1ccc2ccccc2n1 (stereo not given in full),0.659,0.0726 (inactive),-0.0984,-0.0037,-0.135,0.043,-0.348,0.0268,0.194,-0.304
C=CC[C@@]1(C(=O)N2CCOCC2)N=C(c2ccc(OCCCO)cc2)O[C@@H]1c1ccccc1,0.18,0.0379 (inactive),-0.223,-0.327,0.716,2.17,-0.108,-0.157,-0.796,-0.226

Compound,composite z-score [1],composite Z-score [2],composite z-score [3],composite z-score [4],composite z-score [5],composite z-score [6],composite z-score [7],composite z-score [8],composite z-score [9],composite z-score [10]
O=C1OCC=C[C@H]2OC34C=CCN(Cc5ccccc5)C(=O)[C@H]3N(CCO)C(=O)[C@@H]4[C@@H]12 (stereo not given in full),0.661,0.383 (inactive),-0.248,-0.177,0.824,0.666,-0.0963,-0.72,-1.82,-0.403
CC(=O)NCCCC[C@@H]1NC(=O)[C@H]2C[C@@H](C(=O)NCCCCCCN(C)C)[C@@H](c3cccc(OCCO)c3)N2C1=O,-1.13,3.25 (inactive),0.259,0.075,0.694,1.73,1.09,1.32,1.43,1.16
O=C/C=C/c1ccc(/C=C/c2ccccc2)cc1,-0.435,-0.738 (inactive),-0.25,-0.175,-0.147,-0.792,0.103,-1.22,0.95,-0.342
C=CCN1C(=O)[C@@]2(O[C@@H](CCn3cc([C@H](O)c4ccccc4)nn3)[C@H]([Si](C)(C)c3ccc(OC)cc3)[C@H]2C)c2cc(N3CCOC3=O)ccc21,0.0865,0.146 (inactive),-0.0932,-0.0666,0.614,1.02,0.0741,1.11,-0.0548,-0.559
COC(=O)C[C@H]1O[C@]2(C(=O)N(Cc3ccccc3)c3ccc(I)cc32)[C@@H](C)[C@@H]1[Si](C)(C)c1ccc(OC)cc1,0.298,0.167 (inactive),-0.185,-0.0956,-0.228,-0.322,-0.0227,-0.879,0.0477,-0.0276
COC(=O)c1ccc(C#CC(NP(=O)(c2ccccc2)c2ccccc2)c2ccccc2)cc1 (stereo not given),1,0.444 (inactive),0.272,0.335,1.1,2.59,-0.0375,1.08,1.49,1.15
CO[C@H]1COC(=O)[C@@H](C)NC(=O)CC=C[C@@H](C)[C@H](OC)COC(=O)CC=C[C@@H]1C,-0.731,1.16 (inactive),-0.0679,-0.201,-0.576,-0.724,-0.517,0.32,1.46,-1.28
COc1ccc([C@H]2C[C@H]3C(Br)=C[C@]2(OC)C(=O)[C@]32CO2)cc1,0.504,-0.145 (inactive),-0.0918,-0.161,0.545,-0.332,0.542,-0.72,0.388,0.0428
CC(C)[Si](OCCCNS(=O)(=O)c1ccc(Br)cc1)(C(C)C)C(C)C,0.406,-0.495 (inactive),0.107,-0.0877,0.0774,0.468,0.194,1.33,0.29,1.08
C=CCc1cccc([C@H]2N[C@H](C(=O)O)CC[C@@H]2C)c1,-0.595,-0.149 (inactive),-0.122,-0.157,0.0666,-0.31,-0.27,0.538,0.843,0.0607
C[C@H]1COC(=O)[C@@H]2CCCN2C(=O)[C@@H](C)COC(=O)[C@@H]2CCCN2C1=O,-0.503,-0.221 (inactive),-0.241,-0.108,-0.525,-0.99,-0.111,-1.02,0.296,-0.0254
C=CCC(OC(C)=O)[C@@H]1[C@@H](N(Cc2ccc(-c3ccccc3)cc2)C(=O)c2ccc(C)cc2)c2cc(OCCCO)ccc2N1C(=O)c1ccc(-c2ccccc2)cc1 (stereo not given in full),0.101,0.451 (inactive),-0.0933,-0.0664,-0.102,0.23,0.232,-0.0015,-0.0151,-0.925
NC(=O)NCC#Cc1ccc2c(c1)[C@]1(C(=O)N2)[C@H](C(N)=O)[C@H]2C(=O)O[C@H](c3ccccc3)[C@H](c3ccccc3)N2[C@@H]1c1ccccc1OCCO,0.284,0.0219 (inactive),0.121,-0.0762,0.175,0.841,0.519,0.978,0.543,0.936
O=C(NCC(F)(F)F)[C@@H]1c2ccccc2C(=O)N(Cc2ccccc2Cl)[C@H]1c1ccc(CO)cc1,-0.288,-0.152 (inactive),-0.48,-0.182,0.761,0.546,1.03,-1.35,-0.584,-0.907
CCCNC(=O)[C@@]1(Sc2ccc(C)cc2)CC(=O)N(Cc2ccccc2Cl)[C@@H]1c1ccc(CO)cc1,0.694,0.165 (inactive),0.308,-0.0906,0.572,1.67,1.2,1.31,0.725,1.12
CO[C@H]1COC(=O)[C@H](CCSC)NC(=O)CC=C[C@@H](C)COC(=O)[C@@H](OCc2ccccc2)C=C[C@@H]1C,-1.35,-0.273 (inactive),-0.0914,-0.102,-0.498,-0.345,-0.0638,0.51,1.51,-0.623
